Experiment in all cases: DAPPL (digital affinity profiling via proximity ligation, sequencing); 10 mM Tris-HCl pH 7.5, 50 mM NaCl, 1 mM DTT, 4% glycerol, room temperature, 30 min; GST-TFs on glutathione beads, 16-mer random dsDNA library, 0.1% formaldehyde crosslink after washing; high values mean tight binding
In one assay the target is T1, FEV (Homo sapiens, UniProt Q99581 1-238).
T1 sequence: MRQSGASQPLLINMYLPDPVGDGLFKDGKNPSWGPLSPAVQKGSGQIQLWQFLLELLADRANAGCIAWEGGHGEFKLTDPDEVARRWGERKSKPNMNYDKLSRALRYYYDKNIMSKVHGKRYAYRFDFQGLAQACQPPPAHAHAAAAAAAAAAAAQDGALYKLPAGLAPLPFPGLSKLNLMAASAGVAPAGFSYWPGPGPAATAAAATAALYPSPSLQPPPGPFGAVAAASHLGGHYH
The following applies: protein: recombinant; tags: N-terminal GST; dsDNA, one strand shown. A digest of the protocol:
(§1)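 Binding signal is given per hexamer as its read frequency for a factor divided by its frequency in the tag-only sample. GST-fused human transcription factors were expressed in yeast, captured on glutathione beads, barcoded with DNA and pooled with that sample, then incubated with 200 nmole of a 16-mer random double-stranded DNA library in Tris/NaCl/DTT/glycerol buffer for 30 min at room temperature. The pools were then washed, crosslinked, proximity-ligated, amplified by PCR and sequenced on an Illumina NextSeq500.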

Another assay concerns the target ETV5 (Homo sapiens, UniProt P41161 1-510). The following applies: protein: recombinant; tags: N-terminal GST; dsDNA, one strand shown. In short, it runs like this: as §1
In a further assay the target is HSF1 (Homo sapiens, UniProt Q00613 1-529). The following applies: protein: recombinant; tags: N-terminal GST; chain copies: 3; dsDNA, one strand shown. A digest of the protocol:
as §1

The next assay addresses T2, SPIC (Homo sapiens, UniProt Q8N5J4 1-248).
T2 sequence: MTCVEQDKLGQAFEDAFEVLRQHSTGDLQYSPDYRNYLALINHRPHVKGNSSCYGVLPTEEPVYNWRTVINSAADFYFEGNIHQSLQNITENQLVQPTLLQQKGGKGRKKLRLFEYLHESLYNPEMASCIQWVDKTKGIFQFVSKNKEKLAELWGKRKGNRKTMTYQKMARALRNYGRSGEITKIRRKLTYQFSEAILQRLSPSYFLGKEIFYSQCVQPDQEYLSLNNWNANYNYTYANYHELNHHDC
The following applies: protein: recombinant; tags: N-terminal GST; dsDNA, one strand shown. In short, it runs like this:
as §1

For the next assay, the target named is ELF4 (Homo sapiens, UniProt Q99607 1-663). The following applies: protein: recombinant; tags: N-terminal GST; dsDNA, one strand shown. A digest of the protocol:
as §1

The target of another assay is T3, ELK4 (Homo sapiens, UniProt P28324-2 1-405).
T3 sequence: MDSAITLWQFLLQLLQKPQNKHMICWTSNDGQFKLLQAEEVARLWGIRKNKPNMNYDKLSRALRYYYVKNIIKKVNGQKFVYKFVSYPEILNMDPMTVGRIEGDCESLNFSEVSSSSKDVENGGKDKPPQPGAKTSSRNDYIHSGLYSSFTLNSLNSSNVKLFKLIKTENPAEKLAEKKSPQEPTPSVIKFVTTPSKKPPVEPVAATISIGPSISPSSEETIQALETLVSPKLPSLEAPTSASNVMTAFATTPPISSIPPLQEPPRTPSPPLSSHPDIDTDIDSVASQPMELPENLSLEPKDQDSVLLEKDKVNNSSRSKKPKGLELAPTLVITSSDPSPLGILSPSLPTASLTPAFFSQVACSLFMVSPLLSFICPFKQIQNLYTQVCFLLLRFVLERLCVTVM
Particulars: protein: recombinant; tags: N-terminal GST; dsDNA, one strand shown. In short, it runs like this:
as §1

In another assay the target is T4, ETV2 (Homo sapiens, UniProt O00321 1-342).
T4 sequence: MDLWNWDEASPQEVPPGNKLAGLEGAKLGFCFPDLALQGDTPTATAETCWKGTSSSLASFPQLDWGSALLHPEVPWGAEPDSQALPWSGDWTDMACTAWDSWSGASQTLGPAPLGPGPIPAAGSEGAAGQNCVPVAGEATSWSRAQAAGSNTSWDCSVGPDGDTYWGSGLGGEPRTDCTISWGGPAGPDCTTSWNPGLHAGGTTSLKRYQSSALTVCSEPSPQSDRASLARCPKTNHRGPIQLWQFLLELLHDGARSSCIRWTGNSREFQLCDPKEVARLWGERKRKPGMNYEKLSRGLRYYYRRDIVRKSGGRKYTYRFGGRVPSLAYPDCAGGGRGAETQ
Particulars: protein: recombinant; tags: N-terminal GST; dsDNA, one strand shown. A digest of the protocol: as §1

The next assay has as its target T5, ELF3 (Homo sapiens, UniProt P78545 1-371).
T5 sequence: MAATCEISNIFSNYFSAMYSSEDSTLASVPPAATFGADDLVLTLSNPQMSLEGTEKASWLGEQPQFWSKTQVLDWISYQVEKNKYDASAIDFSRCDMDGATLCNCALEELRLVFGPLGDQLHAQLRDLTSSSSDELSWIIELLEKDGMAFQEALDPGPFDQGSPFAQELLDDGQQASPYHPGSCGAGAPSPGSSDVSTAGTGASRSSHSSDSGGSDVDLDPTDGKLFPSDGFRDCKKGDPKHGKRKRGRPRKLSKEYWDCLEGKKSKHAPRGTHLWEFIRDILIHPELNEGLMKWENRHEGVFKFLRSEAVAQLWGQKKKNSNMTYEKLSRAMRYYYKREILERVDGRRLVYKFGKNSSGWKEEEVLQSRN
The following applies: protein: recombinant; tags: N-terminal GST; dsDNA, one strand shown. A digest of the protocol: as §1

A further assay addresses CRX (Homo sapiens, UniProt O43186 1-299). Particulars: protein: recombinant; tags: N-terminal GST; dsDNA, one strand shown. In short, it runs like this: as §1
A further assay has as its target ETV1 (Homo sapiens, UniProt P50549 1-477). Particulars: protein: recombinant; tags: N-terminal GST; dsDNA, one strand shown. A digest of the protocol:
as §1

The next assay concerns the target T6, ERF (Homo sapiens, UniProt P50548 1-548).
T6 sequence: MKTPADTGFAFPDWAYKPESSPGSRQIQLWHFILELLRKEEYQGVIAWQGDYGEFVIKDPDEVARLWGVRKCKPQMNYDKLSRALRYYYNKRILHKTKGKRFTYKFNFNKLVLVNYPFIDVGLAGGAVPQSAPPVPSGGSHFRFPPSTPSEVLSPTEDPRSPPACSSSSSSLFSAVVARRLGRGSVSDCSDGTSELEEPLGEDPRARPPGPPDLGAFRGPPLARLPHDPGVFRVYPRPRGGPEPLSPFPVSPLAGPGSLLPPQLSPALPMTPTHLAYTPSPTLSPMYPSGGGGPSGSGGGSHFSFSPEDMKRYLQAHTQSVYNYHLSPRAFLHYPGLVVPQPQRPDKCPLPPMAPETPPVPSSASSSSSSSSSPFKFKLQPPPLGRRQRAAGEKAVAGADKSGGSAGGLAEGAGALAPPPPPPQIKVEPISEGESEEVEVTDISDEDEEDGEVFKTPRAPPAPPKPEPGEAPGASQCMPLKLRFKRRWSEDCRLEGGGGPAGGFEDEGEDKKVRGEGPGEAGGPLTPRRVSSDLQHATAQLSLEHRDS
Particulars: protein: recombinant; tags: N-terminal GST; dsDNA, one strand shown. In short, it runs like this:
as §1

Another assay addresses T7, ETV3L (Homo sapiens, UniProt Q6ZN32 1-361).
T7 sequence: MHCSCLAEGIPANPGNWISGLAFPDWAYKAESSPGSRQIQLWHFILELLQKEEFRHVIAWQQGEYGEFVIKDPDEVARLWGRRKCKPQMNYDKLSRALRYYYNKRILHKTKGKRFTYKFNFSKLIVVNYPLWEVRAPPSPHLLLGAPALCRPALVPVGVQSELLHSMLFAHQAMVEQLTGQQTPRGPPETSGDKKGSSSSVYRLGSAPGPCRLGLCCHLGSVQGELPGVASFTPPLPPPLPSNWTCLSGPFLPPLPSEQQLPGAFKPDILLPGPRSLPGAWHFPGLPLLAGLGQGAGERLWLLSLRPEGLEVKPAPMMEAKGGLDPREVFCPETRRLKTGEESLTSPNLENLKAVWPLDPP
The following applies: protein: recombinant; tags: N-terminal GST; dsDNA, one strand shown. In short, it runs like this: as §1

Another assay has as its target T8, ETS2 (Homo sapiens, UniProt P15036 1-469).
T8 sequence: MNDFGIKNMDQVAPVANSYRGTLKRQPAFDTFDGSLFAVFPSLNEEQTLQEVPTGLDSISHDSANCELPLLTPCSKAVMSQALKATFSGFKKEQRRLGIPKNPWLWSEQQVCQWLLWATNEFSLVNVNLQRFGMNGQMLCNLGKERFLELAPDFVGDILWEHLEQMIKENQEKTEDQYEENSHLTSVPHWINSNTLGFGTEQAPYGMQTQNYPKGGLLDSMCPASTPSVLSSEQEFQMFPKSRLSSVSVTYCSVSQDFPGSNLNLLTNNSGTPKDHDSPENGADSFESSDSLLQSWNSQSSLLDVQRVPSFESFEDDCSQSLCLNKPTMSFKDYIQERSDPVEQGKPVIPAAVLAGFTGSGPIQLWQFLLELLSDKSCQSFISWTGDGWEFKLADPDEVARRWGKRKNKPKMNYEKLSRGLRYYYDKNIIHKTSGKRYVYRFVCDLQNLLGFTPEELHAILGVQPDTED
The following applies: protein: recombinant; tags: N-terminal GST; dsDNA, one strand shown. A digest of the protocol:
as §1

In another assay the target is T9, SPDEF (Homo sapiens, UniProt O95238 1-335).
T9 sequence: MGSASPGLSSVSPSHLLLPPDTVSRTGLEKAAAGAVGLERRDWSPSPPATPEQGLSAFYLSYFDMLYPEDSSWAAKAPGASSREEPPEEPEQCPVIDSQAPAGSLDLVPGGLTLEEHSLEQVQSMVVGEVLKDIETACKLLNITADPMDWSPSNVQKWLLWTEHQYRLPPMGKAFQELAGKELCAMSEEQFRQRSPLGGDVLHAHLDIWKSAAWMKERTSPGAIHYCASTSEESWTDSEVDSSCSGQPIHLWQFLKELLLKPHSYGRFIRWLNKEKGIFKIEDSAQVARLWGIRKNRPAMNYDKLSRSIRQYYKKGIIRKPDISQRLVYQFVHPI
Particulars: protein: recombinant; tags: N-terminal GST; dsDNA, one strand shown. A digest of the protocol: as §1

The next assay has as its target T10, ETV7 (Homo sapiens, UniProt Q9Y603 1-341).
T10 sequence: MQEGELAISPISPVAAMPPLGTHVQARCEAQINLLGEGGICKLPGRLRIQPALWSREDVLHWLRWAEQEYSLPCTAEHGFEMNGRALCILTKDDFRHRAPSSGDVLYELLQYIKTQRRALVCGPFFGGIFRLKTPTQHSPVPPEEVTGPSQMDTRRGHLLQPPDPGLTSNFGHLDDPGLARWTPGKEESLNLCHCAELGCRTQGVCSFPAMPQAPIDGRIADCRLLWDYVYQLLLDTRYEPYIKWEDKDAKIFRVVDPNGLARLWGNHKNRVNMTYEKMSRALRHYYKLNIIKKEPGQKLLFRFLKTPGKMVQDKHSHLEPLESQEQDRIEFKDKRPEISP
The following applies: protein: recombinant; tags: N-terminal GST; dsDNA, one strand shown. In short, it runs like this:
as §1

The next assay concerns the target T11, ELF5 (Homo sapiens, UniProt Q9UKW6-2 1-255).
T11 sequence: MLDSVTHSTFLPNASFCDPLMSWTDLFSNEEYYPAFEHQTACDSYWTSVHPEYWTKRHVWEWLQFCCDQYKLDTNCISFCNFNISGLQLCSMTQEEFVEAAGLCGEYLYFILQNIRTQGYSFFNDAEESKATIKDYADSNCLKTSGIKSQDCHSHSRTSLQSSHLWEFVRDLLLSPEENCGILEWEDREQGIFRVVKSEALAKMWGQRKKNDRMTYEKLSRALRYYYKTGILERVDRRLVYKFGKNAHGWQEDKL
The following applies: protein: recombinant; tags: N-terminal GST; dsDNA, one strand shown. In short, it runs like this:
as §1

The next assay addresses T12, ETV3 (Homo sapiens, UniProt P41162-2 1-143).
T12 sequence: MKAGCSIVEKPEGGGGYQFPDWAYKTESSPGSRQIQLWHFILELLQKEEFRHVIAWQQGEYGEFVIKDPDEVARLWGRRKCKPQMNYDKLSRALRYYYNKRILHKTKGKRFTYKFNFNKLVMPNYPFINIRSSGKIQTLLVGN
The following applies: protein: recombinant; tags: N-terminal GST; dsDNA, one strand shown. In short, it runs like this: as §1

The next assay has as its target ETV6 (Homo sapiens, UniProt P41212 1-452). The following applies: protein: recombinant; tags: N-terminal GST; dsDNA, one strand shown. A digest of the protocol:
as §1

Sequence of ELF4 (Q99607 whole entry): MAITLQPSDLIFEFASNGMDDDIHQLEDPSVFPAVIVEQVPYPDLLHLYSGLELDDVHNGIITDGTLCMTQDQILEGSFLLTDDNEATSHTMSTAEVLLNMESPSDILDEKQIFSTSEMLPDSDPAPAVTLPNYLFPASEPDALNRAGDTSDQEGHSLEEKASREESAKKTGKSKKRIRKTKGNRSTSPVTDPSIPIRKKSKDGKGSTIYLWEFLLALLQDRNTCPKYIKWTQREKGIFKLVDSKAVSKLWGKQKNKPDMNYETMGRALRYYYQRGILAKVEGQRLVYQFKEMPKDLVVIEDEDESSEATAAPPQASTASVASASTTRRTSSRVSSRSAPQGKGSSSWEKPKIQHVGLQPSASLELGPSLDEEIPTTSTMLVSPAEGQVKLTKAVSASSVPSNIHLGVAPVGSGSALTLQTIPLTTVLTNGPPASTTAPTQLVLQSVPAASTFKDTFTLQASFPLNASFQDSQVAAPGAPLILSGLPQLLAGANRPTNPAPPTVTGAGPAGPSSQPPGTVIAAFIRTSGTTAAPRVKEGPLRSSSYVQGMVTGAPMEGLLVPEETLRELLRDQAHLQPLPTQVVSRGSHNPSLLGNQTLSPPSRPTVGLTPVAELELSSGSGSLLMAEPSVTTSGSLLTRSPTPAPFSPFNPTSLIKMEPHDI
Sequence of ETV1 (P50549 whole entry): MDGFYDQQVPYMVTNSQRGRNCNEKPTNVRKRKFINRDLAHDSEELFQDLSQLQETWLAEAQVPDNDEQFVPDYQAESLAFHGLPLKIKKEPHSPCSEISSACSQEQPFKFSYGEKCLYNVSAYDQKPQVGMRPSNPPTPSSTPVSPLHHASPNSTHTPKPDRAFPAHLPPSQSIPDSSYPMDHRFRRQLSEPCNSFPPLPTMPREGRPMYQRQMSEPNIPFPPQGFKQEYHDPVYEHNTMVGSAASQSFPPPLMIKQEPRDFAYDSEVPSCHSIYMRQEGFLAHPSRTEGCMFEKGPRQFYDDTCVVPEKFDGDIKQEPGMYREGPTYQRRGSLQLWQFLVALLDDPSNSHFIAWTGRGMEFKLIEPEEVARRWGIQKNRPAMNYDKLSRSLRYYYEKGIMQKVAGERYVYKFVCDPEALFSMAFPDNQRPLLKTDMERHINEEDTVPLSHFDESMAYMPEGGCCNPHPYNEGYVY
Sequence of CRX (O43186 whole entry): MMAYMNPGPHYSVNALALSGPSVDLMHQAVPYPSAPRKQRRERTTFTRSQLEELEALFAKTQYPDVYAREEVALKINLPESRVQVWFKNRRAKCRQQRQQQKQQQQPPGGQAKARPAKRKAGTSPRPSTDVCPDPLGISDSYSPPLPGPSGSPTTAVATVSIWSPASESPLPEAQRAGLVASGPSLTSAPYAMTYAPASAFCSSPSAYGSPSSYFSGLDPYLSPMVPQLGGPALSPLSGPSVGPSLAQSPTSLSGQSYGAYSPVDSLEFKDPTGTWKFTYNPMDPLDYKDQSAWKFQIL
Sequence of ETV5 (P41161 whole entry): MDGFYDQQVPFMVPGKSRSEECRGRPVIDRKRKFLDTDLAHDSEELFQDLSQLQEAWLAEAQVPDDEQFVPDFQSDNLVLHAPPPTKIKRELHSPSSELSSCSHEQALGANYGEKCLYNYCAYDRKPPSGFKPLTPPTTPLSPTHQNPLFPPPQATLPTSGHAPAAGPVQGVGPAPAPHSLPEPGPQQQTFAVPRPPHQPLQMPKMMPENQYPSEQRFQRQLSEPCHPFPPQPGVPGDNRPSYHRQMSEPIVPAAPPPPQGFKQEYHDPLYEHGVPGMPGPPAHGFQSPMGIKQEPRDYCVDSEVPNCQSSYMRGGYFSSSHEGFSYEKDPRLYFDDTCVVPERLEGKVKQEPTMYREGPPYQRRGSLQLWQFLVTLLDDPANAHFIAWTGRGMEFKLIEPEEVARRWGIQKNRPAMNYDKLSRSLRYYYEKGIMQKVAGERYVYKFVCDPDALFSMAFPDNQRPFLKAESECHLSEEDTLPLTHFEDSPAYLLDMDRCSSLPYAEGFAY
Sequence of HSF1 (Q00613 whole entry): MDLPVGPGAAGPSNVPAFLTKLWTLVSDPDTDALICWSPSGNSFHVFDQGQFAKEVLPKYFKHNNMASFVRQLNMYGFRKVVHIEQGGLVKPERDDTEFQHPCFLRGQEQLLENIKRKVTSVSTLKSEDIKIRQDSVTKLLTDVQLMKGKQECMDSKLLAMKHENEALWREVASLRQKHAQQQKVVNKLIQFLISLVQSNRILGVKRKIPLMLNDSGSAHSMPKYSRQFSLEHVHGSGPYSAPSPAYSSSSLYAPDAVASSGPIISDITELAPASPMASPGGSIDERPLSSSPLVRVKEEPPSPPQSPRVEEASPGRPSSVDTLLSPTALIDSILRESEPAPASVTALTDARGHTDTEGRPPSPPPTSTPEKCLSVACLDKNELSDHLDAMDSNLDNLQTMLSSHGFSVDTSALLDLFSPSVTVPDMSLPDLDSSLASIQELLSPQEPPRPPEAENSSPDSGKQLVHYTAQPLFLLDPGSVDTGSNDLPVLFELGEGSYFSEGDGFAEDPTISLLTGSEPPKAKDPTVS
Sequence of ETV6 (P41212 whole entry): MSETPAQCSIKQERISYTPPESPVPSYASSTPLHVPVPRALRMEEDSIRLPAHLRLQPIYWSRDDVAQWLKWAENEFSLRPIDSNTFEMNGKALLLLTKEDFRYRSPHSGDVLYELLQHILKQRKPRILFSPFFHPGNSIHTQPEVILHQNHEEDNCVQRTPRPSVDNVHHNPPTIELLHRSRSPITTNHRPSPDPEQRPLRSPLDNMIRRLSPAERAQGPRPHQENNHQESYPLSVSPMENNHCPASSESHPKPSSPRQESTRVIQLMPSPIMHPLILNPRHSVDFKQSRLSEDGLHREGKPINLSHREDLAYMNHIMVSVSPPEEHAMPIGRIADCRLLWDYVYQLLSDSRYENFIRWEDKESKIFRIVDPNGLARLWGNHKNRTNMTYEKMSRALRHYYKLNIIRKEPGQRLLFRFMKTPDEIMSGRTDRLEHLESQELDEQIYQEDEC

TCCTAT: the binding signal in the assay with FEV is 1.41 fold enrichment (6-mer frequency, TF over GST control); in the assay with ETV5 it was 1.47 fold enrichment (6-mer frequency, TF over GST control); with HSF1 it was 1.41 fold enrichment (6-mer frequency, TF over GST control); with SPIC, 1.68 fold enrichment (6-mer frequency, TF over GST control); with ELF4 it was 1.46 fold enrichment (6-mer frequency, TF over GST control); in the assay with ELK4, 1.49 fold enrichment (6-mer frequency, TF over GST control). The binding signal with ETV2 was 1.56 fold enrichment (6-mer frequency, TF over GST control); in the assay with ELF3, 1.74 fold enrichment (6-mer frequency, TF over GST control); in the assay with CRX, 1.68 fold enrichment (6-mer frequency, TF over GST control); in the assay with ETV1 it was 1.57 fold enrichment (6-mer frequency, TF over GST control); with ERF it was 1.56 fold enrichment (6-mer frequency, TF over GST control); with ETV3L it was 1.5 fold enrichment (6-mer frequency, TF over GST control). In addition, the binding signal with ETS2 is 1.65 fold enrichment (6-mer frequency, TF over GST control); with SPDEF, 1.72 fold enrichment (6-mer frequency, TF over GST control); in the assay with ETV7 it was 1.53 fold enrichment (6-mer frequency, TF over GST control); in the assay with ELF5, 1.56 fold enrichment (6-mer frequency, TF over GST control); in the assay with ETV3, 1.64 fold enrichment (6-mer frequency, TF over GST control); in the assay with ETV6, 1.66 fold enrichment (6-mer frequency, TF over GST control).

The record behind these values is paper PMC7862700, “An all-to-all approach to the identification of sequence-specific readers for epigenetic DNA modifications on cytosine”.
